Only some compounds are listed: those with a hit (about 5.4% of all), similar ones and a draw of the others.
A3A deaminase – inhibitors of human APOBEC3A DNA deaminase; P31941; recombinant A3A, FAM/TAMRA ssDNA deamination fluorescence; inhibition, % at 20 µM; 330,000 compounds, 0.41% hits; AID 493011;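 active = at least 40% inhibition at 20 µM here, with at most 30% in a related deaminase screen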;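 also: plate controls were A3A with DMSO for no effect and wells lacking A3A enzyme for full effect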
Target sequence (P31941 whole entry, looked up): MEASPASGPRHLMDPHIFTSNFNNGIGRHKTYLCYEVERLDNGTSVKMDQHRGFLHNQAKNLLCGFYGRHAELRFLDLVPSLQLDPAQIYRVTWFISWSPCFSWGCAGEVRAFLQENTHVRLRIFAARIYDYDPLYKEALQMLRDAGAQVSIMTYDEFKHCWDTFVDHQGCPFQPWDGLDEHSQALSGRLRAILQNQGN
ALR H2O2 inh – inhibitors of human sulfhydryl oxidase ALR; purified ALR, DTT oxidation, H2O2 HRP-luminol luminescence; inhibition, % (concentration not given with the values); P55789; 290,000 compounds, 3.8% hits;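 active = mean replicate inhibition above about 79%, with every replicate also reaching it, limit read from the data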
PHOSPHO1 block – PHOSPHO1 (human) inhibition | recombinant PHOSPHO1, absorbance phosphatase assay | inhibition, % at 13.3 µM | 290,000 compounds, 1.1% hits; in the data active = inhibition above about 60%
Target sequence (Q8TCT1 whole entry, looked up): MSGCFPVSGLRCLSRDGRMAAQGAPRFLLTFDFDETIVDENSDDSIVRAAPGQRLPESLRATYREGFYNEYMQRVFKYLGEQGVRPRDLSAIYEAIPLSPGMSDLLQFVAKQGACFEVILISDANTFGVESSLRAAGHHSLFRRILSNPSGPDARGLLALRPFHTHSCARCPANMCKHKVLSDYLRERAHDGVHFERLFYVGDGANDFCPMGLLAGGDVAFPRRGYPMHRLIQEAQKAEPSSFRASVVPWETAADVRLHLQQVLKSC
aDG glyco act – increases alpha dystroglycan glycosylation | 360,000 compounds, 0.22% hits | activation, % at 10 µM | Pro5-aDG cells, alpha-DG glycosylation AlphaScreen (IIH6); 0% Pro5, 100% B10-LARGE cell signal;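 active = activation of at least 8% versus controls, or a plate z-score of at least 8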;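 also: Pro5 are CHO cells carrying HIG-tagged alpha-DG that lacks glycosylation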
A3G deaminase – blocks human APOBEC3G single-stranded DNA deamination. Q9HC16. recombinant A3G, ssDNA deamination FAM/TAMRA fluorescence. inhibition, % at 20 µM. 330,000 compounds, 0.28% hits. AID 493012;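 active = inhibition of at least 40% at 20 µM, with no more than 30% in the related APOBEC3A deaminase screen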;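 also: plate controls were DMSO wells with A3G for no effect and wells lacking A3G enzyme for full effect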
rCAG binder – molecules binding r(CAG) RNA repeats; r(CAG) RNA repeat, TO-PRO-1 dye displacement fluorescence; inhibition, % at 3 µM; 370,000 compounds, 1.3% hits; AID 651821;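 active = inhibition above the plate cutoff, the mean of all test compounds on that plate plus 3 SD, cut at about 35% in these data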;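 also: 0% = DMSO alone and 100% = 100 µM mitoxantrone as full dye displacement; higher means more dye released from RNA so lower well fluorescence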
* marks the source's active call; other numbers are inactive results; ? = inconclusive; nt = no result given.

SMILES	A3A deaminase	ALR H2O2 inh	PHOSPHO1 block	aDG glyco act	A3G deaminase	rCAG binder
COC(=O)C1CN(Cc2ccc(F)cc2)CCS(=O)(=O)N1Cc1ccccc1 (centres undefined)	nt	nt	nt	nt	nt	3
Cc1ccc(N=C2NC(=O)/C(=C\c3cccs3)S2)cc1C	-1	0	-10	0	-10	9
CCc1nnc(NS(=O)(=O)c2ccc(NC(=O)OC)cc2)s1	2	98*	33	0	-1	1
O=C(CSCc1ccco1)NC1CCCC1	-2	99*	1	0	-7	4
O=C1CCCCC1Sc1nnc(Cc2cccs2)n1CCc1ccccc1 (centres undefined)	-4	13	71*	0	-11	-4
C#Cc1ccc(NC(=O)C2(C)CCN2C(=O)C2(c3ccccc3)CCCC2)cc1 (centres undefined)	nt	nt	nt	0	nt	2
c1coc(-c2nc3ccccc3nc2-c2ccco2)c1	73	9	28	0	70	52*
O=C1CC(N2CCN(c3ccccc3)CC2)C(=O)N1CCc1ccccc1 (centres undefined)	-4	95*	-8	0	-6	-7
CCCCCCCCN1C(=O)N2Cc3cc(OC)ccc3C2CS1(=O)=O (centres undefined)	nt	nt	nt	nt	nt	0
O=C1C2C(C(=O)N1/N=C/c1cc([N+](=O)[O-])ccc1O)C1C=CC2C12CC2 (centres undefined)	-7	-2	32	0	-1	5
Cc1ccc(CSc2nc3sc(C)c(C)c3c(=O)n2Cc2ccco2)cc1	-1	97*	19	0	-3	2
Cn1c(-c2ccccc2)c(Sc2ccccc2)c2cc(-c3ccc4cc[nH]c4c3)ccc21	nt	nt	nt	0	nt	9
Cc1cccc(/C=N/NC(=O)C(C)Nc2cccc3ccccc23)n1 (centres undefined)	-7	63	80*	1	-6	9
CC(=O)N(c1ccccc1C)C1CCCC1	-6	-5	7	0	-5	-2
O=S(=O)(Nc1nc2ccccc2nc1NCC1CCCO1)c1ccccc1 (centres undefined)	4	5	24	0	-2	18
COc1cccc(CC2CC(=O)N(c3ccc4c(C)cc(=O)oc4c3)C2=O)c1 (centres undefined)	1	nt	61*	0	-13	-3
O=S(=O)(Nc1ccc(N2CCOCC2)cc1)c1ccccc1	-5	99*	12	0	-4	-2
Nc1nc(CSCc2ccccc2)nc(N2CCOCC2)n1	0	-1	12	0	0	4
Cc1ccc(/C=N/NC(=S)N2CCOCC2)cc1	-2	1	62*	0	-4	5
Nc1nc2ccc(C(=O)Nc3ccccc3)cc2s1	-2	98*	10	2	-3	7
CC1CC2(CC(C)(C(=O)CSc3nc4ccccc4s3)OC2=O)C(=O)O1 (centres undefined)	-5	98*	7	0	-11	4
CCOc1ccc2nc(NC(=O)CSc3ccc(Cl)cc3)sc2c1	2	-28	0	0	-3	9
CCN(CC)CCn1c2c(c(SCC(=O)Nc3ccc(F)c(F)c3)nc1=O)CCC2	-2	92*	nt	0	-5	-5
Cc1c(C(=O)O)cccc1-c1ccc(/C=N/n2cnnc2)o1	34	nt	31	0	11	-3
C=CCN1C=CC(=CC=C(C#N)C#N)C=C1	-3	99*	28	0	-10	-21
SMILES	A3A deaminase	ALR H2O2 inh	PHOSPHO1 block	aDG glyco act	A3G deaminase	rCAG binder
COC(=O)c1ccc(-n2nnnc2SC)cc1	1	-5	81*	0	15	-3
COC(=O)c1cc(NC(=O)c2cccs2)ccc1N1CCOCC1	-5	15	24	0	-3	-1
CC(C)CCOc1ccc(CO[C@@H]2[C@H]3OC(C)(C)O[C@H]3O[C@@H]2C(O)CO)cc1 (some centres undefined)	3	87*	24	0	4	-11
COc1cccc(CN2CCNC(=O)C2CC(=O)N(C)C2CCOCC2)c1OC (centres undefined)	-1	-30	66*	0	-9	1
CCc1ccc2oc(-c3ccc(NC(C)=O)cc3)nc2c1	0	96*	nt	0	-3	7
CNc1ncn(-c2c(C)cccc2C)c(=O)n1	nt	nt	nt	nt	nt	2
CC(C)C(C#CC1CC1)N(Cc1ccc2c(c1)OCO2)C(N)=NC(=O)/C=C/c1ccccc1 (centres undefined)	nt	nt	nt	nt	nt	6
c1cc(N2CCCCC2)nc(N2CCCCC2)n1	nt	nt	nt	0	nt	2
Cc1ccccc1CN1CCCCC(NC(=O)c2ccc(N(C)C)cc2)C1=O (centres undefined)	nt	nt	nt	nt	nt	0
CN(C)c1ccc(/C=C2/SC(=O)N(CCN=C3NS(=O)(=O)c4ccccc43)C2=O)cc1	2	nt	-4	0	0	9
C#CCn1c(=NC(=O)CSC(C)=O)sc2cc(F)ccc21	6	97*	32	0	6	nt
COc1cc2c(cc1OC)CN(c1ccc([N+](=O)[O-])cc1Cl)CC2	1	nt	-11	0	-7	16
CSc1ncnc2c1ncn2CCCNCCCN1CCCC1=O	nt	nt	nt	0	nt	1
Cc1nnc2nc(N)[nH]n2c1=O	nt	nt	nt	nt	nt	1
O=C(CSc1nc(=O)n(CCN2CCOCC2)c2c1CCCC2)Nc1ccccc1Cl	nt	nt	nt	0	nt	1
O=C(NCc1cccnc1)c1ccc2c(c1)N(Cc1ccccc1)CCS2	7	92*	-15	0	1	5
COc1cc(/C=C/C(=O)OCC(=O)N2CC(C)OC(C)C2)ccc1OCC#N (centres undefined)	nt	nt	nt	0	nt	2
CC(C)N1CC(O)=C(c2nc3ccccc3[nH]2)C1=N	-1	?	14	0	-1	-1
CCc1cc(C(=O)c2ccc(OC)cc2)c(N)s1	-6	99*	2	0	-13	-3
CC(C)Sc1nc(SCC(=O)NCc2ccco2)c2c3c(sc2n1)COC(C)(C)C3	6	5	-6	0	-5	14
O=C(NNc1ccccc1)C(=O)NNS(=O)(=O)c1ccc([N+](=O)[O-])cc1	-3	98*	-26	2	-7	-1
N/C(=N\O)c1ccc(NC(=O)c2ccc(Br)o2)cc1	-5	98*	-27	4	-5	2
NC(=N\N=Cc1ccccc1)/C(N)=N/N=Cc1ccccc1	nt	nt	nt	0	nt	0
Cc1ccc(Nc2c(-c3ccccc3)nc3cnccn23)cc1	-3	98*	32	0	-3	-3
CCC(C(=O)NCCC(C)C)n1ccc2cc(S(=O)(=O)N3CCCCC3)ccc21 (centres undefined)	1	-4	63*	1	5	nt
Cc1ccc(NC(=O)CCNS(=O)(=O)c2ccc3c(c2)CCC(=O)N3)cc1F	-2	-3	70*	0	-9	1

Bioassay records deposited in PubChem by several laboratories.
